Screening data: PubChem, National Center for Advancing Translational Sciences (NCATS)
Rows were chosen to be rich in hits. Some 9% of all compounds tested hit in one or more screens of this group.
IMPase Li cell: IMPase inhibition in cells with lithium potentiation; CHO-M1 cells, IP1 TR-FRET (IP-One), carbachol + lithium; Potency, µM (highest dose often 59.4 µM), inactives show at the top dose activity, negative = IMPase inhibition, actives largely listed as inhibitors; 210,000 compounds, 0.35% hits;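 also: IP1 builds up when IMPase is blocked and the TR-FRET signal falls; plate controls were basal vehicle for no effect and high inhibitor control for full effect; nearly all actives have a fitted effect of over 50% in size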
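Steps: plate 2000 CHO-M1 cells per well and culture 16–30 h; add compound and lithium; incubate 30 min, 37C; add d2-IP1 tracer and Eu cryptate anti-IP1 antibody in lysis buffer; read after 10 min at room temperature.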
ALDH1A1 inh: blocks purified human ALDH1A1 activity; Potency, µM (highest dose often 75.3 µM), for the others: at the top dose activity, negative = inhibition, most hits filed as inhibitors; Purified ALDH1A1, NADH fluorescence, propionaldehyde substrate; P00352; 220,000 compounds, 7.3% hits; AID 1030; active = well fitted inhibition curve with a large enough effect, not every such curve was filed as active; inconclusive = small, poorly fitted or top-dose-only effect, or another doubt; inactive = no such curve, though single readings can be large or run the other way;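 also: plate controls were no enzyme wells and a reference inhibitor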
Target sequence (P00352 whole entry, looked up): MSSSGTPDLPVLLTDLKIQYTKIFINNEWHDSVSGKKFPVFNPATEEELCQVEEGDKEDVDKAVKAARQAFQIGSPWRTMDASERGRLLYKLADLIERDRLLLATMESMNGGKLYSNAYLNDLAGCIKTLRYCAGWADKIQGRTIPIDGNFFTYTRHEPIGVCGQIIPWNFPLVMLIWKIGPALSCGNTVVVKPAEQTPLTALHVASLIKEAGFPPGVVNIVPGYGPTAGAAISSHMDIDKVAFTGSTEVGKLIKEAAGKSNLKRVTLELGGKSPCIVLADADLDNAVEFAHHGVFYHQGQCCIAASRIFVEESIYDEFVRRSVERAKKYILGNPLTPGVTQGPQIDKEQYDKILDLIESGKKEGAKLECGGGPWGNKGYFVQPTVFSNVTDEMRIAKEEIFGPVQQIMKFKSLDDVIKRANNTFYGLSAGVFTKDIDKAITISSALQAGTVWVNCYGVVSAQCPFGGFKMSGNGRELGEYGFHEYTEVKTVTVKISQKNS
LMNA splice mod: modulators of lamin A splicing | HeLa LMNA splicing GFP/RFP minigene ratio, 48 h | 200,000 compounds, 0.01% hits | Potency, µM (highest dose often 46.1 µM), inactives show top-dose ratio change, negative = inhibition, hits mostly inhibitors; active = well fitted inhibition curve with a large enough effect in the signal ratio, with a control signal flat, not every such curve was filed as active; inconclusive = small, poorly fitted or top-dose-only effect, or effect the other way, or a change in a side signal; the % refers to the signal ratio
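S3 HeLa stable clones carrying a lamin A-EGFP splicing minigene plus DsRed2 were seeded at 600 cells/well in Opti-MEM with 2% FBS, pin-dosed and incubated 48 h at 37°C. Acumen cytometry (488 nm) gave the GFP/RFP total-intensity ratio.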
KinaseGlo FLuc: blocks Kinase-Glo luciferase, a counter-screen artifact; 200,000 compounds, 0.28% hits; Q27757; Potency, µM (doses to about 38.3 µM), without a hit: at the highest dose activity change, negative = inhibition, hits mostly inhibitors; Kinase-Glo luciferase, ATP luminescence, 8 min; AID 1379; also: nearly all actives have a fitted effect of over 60% in size
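Recombinant Kinase-Glo luciferase, 10 uM ATP (linear range), luciferin; imidazole pH 7.2 / KCl / MgCl2 / Tween / BSA buffer; 8 min RT; luminescence.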
HPGD block: HPGD (human) dehydrogenase inhibition | purified HPGD, NADH fluorescence kinetic, PGE2 substrate | Potency, µM, inactives show at the highest dose activity change, negative = inhibition, hits mostly inhibitors | 150,000 compounds, 4.3% hits; active = well fitted inhibition curve with a large enough effect, not every such curve was filed as active; inconclusive = small, poorly fitted or top-dose-only effect, or another doubt; inactive = no such curve, though single readings can be large or run the other way
Target sequence (P15428 whole entry, looked up): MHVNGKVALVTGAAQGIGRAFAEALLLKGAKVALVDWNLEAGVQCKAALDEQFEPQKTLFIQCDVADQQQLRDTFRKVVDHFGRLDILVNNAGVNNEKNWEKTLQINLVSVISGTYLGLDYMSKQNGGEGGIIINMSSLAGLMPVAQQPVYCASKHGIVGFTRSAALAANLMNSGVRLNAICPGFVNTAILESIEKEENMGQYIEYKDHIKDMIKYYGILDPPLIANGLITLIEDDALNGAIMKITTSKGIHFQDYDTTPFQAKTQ
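20 nM HPGD preincubated 15 min at room temperature with compound in 50 mM Tris-HCl pH 8, 0.01% Tween 20. Started with 1 mM NAD+ and 30 uM prostaglandin E2; NADH fluorescence (360/450 nm) read 5 times over 30-s intervals, last minus first.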
Active calls of the source: *; [ ] = remark or other dose. Unless noted, calls follow the shape of the dose curve; as a rule, active = well fitted curve in the direction sought with a large enough effect; inconclusive = small, poorly fitted or top-dose-only effect, or another doubt; inactive = no such curve, though single readings can be large; an effect the other way counts as inactive or inconclusive. Unless noted, % is scaled to controls: 0 for no effect and ±100 for the full control effect; potency is read from the fitted curve at half-maximal effect.

`CCN(CC)C(=O)C1CCCN(c2ccc([N+](=O)[O-])cc2)C1` (stereo not drawn) gave IMPase Li cell 14%, ALDH1A1 inh 20µM* and KinaseGlo FLuc 2%.
For O=c1oc2cc(O)ccc2c2ccccc12 the results were IMPase Li cell 13µM*, ALDH1A1 inh -1%, LMNA splice mod -7%, KinaseGlo FLuc -2% and HPGD block -5%.
COC(=O)C(CC(C)C)NC(=O)c1cccs1 (stereo not drawn) was read as IMPase Li cell 3%, ALDH1A1 inh 13%, LMNA splice mod 1%[46 µM] and KinaseGlo FLuc 0%.
CCOC(=O)c1c(NC(=O)CSc2nnnn2-c2ccc(OC)cc2)sc(C)c1C was read as IMPase Li cell 38%[38.3 µM], ALDH1A1 inh 1µM*, LMNA splice mod 5%, KinaseGlo FLuc -2% and HPGD block 2.8µM*.
`CC1=C(/C=C/C(C)=C/C=C/C(C)=C\C=O)C(C)(C)CCC1` gave IMPase Li cell -1%, ALDH1A1 inh inconclusive and HPGD block -6%.
Screening Clc1ccc(-c2nc(/C=N/N3CCOCC3)c3ccccn23)cc1 returned IMPase Li cell 24%, ALDH1A1 inh inconclusive, LMNA splice mod -20%[46 µM] and KinaseGlo FLuc 3%.
For COC(=O)c1sc(=S)n(-c2cc(F)ccc2F)c1N the results were IMPase Li cell -8%[38.3 µM], ALDH1A1 inh 25µM*, LMNA splice mod 8%[0.0737 µM], KinaseGlo FLuc -2% and HPGD block 28µM*.
For CCN(CC)c1ccc(C=Nc2ccc(N(C)C)cc2)c(O)c1 the results were IMPase Li cell 12%[38.3 µM], ALDH1A1 inh inconclusive, LMNA splice mod -7%, KinaseGlo FLuc -7% and HPGD block -2%.
For N#C/C(=C/c1cn(CC(=O)O)c2ccccc12)C(=O)Nc1ccccc1 the results were IMPase Li cell 7%, ALDH1A1 inh 25µM*, LMNA splice mod inconclusive and KinaseGlo FLuc 4%.
Screening COc1ccc2[nH]c3c(=O)n(Cc4ccc(C(=O)N5CCCC5)cc4)c(=S)[nH]c3c2c1 returned IMPase Li cell -4%, ALDH1A1 inh 2% and KinaseGlo FLuc -4%.
`CC1(C)CC(=O)C(C=NCC2CCN(C(=S)Nc3cccc(Cl)c3)CC2)=C(O)C1` gave IMPase Li cell 4%, ALDH1A1 inh inconclusive, LMNA splice mod 30%[46 µM] and KinaseGlo FLuc 0%.
CCOc1ccc(/C=C/C(=O)NCCc2ccc(OC)c(OC)c2)cc1 was read as IMPase Li cell 12%, ALDH1A1 inh 2%, LMNA splice mod inconclusive, KinaseGlo FLuc -2% and HPGD block -5%.
For CSC1=N/C(=C\c2ccccc2F)C(=O)S1 the results were ALDH1A1 inh -15% and LMNA splice mod -1%.
For O=C(CN1CCOCC1)Nc1ccccc1-c1ccccc1 the results were IMPase Li cell -9%[38.3 µM], ALDH1A1 inh 14µM*, LMNA splice mod 3%, KinaseGlo FLuc -1% and HPGD block -13%.
Screening COc1ccccc1-c1nn2c(-c3ccccc3Cl)nnc2s1 returned IMPase Li cell 3%[38.3 µM], ALDH1A1 inh -11%, LMNA splice mod 6%, KinaseGlo FLuc 3% and HPGD block -11%.
Screening Cc1[nH]n(-c2ncc(-c3ccc(Cl)cc3)s2)c(=O)c1C(c1ccc(Cl)cc1)C(C#N)C#N (stereo not drawn) returned IMPase Li cell 2%, ALDH1A1 inh inconclusive, LMNA splice mod inconclusive, KinaseGlo FLuc -1% and HPGD block 10µM*.
`Cc1ncoc1C(=O)N1CCCC(C(=O)c2cccc(OC(C)C)c2)C1` (stereo not drawn) gave IMPase Li cell 6%, ALDH1A1 inh 25µM* and KinaseGlo FLuc -4%.
O=C(c1ccccc1)c1coc2c1C(=O)c1ccccc1C2=O was read as IMPase Li cell 17%, ALDH1A1 inh 20µM*, LMNA splice mod inconclusive and KinaseGlo FLuc -2%.
Screening COCCn1c(=O)c(-c2ccc(Cl)cc2)nc2cnc(N3CCOCC3)nc21 returned IMPase Li cell -22%, ALDH1A1 inh inconclusive and LMNA splice mod 14%.
`COc1ccc(O)c(/C=N/c2sc(C)c(C)c2C#N)c1` gave IMPase Li cell 17%[38.3 µM], ALDH1A1 inh 10µM*, LMNA splice mod -3%, KinaseGlo FLuc -8% and HPGD block 25µM*.
C=C(C)CSc1nc(N)c(C#N)c(-c2ccc(C)cc2)c1C#N was read as IMPase Li cell -26%[38.3 µM], ALDH1A1 inh 10µM*, LMNA splice mod 2%, KinaseGlo FLuc -4% and HPGD block 14µM*.
For Cc1cccc(N(CC(=O)N/N=C/c2ccc(OCC(=O)NCc3ccco3)cc2)S(C)(=O)=O)c1C the results were IMPase Li cell 17%[38.3 µM], ALDH1A1 inh -13%, LMNA splice mod 7%, KinaseGlo FLuc 7% and HPGD block 25µM*.
CNC(=O)CCCCCNS(=O)(=O)c1ccc(C)cc1 was read as IMPase Li cell 7%, ALDH1A1 inh -2%, LMNA splice mod -4%, KinaseGlo FLuc 3% and HPGD block -6%.
Screening C[C@@H]1CC[C@H]2C(=O)N3[C@@H](CC[C@@H](C)[C@@H]3c3ccc(Br)cc3)C(=O)N2[C@@H]1c1ccc(Br)cc1 returned ALDH1A1 inh -9%[13.5 µM].
Screening COc1ccc([N+](=O)[O-])cc1COc1cc(C)cc2oc(=O)cc(-c3ccccc3)c12 returned IMPase Li cell 13%[38.3 µM], ALDH1A1 inh 2µM*, LMNA splice mod inconclusive, KinaseGlo FLuc 0% and HPGD block -23%.
`CC(=O)Nc1ccc(S(=O)(=O)NCC2CCC(C(=O)NC3CCCCCC3)CC2)cc1` (stereo not drawn) gave IMPase Li cell -8%, ALDH1A1 inh 11%, LMNA splice mod inconclusive, KinaseGlo FLuc 3% and HPGD block -18%.
For N#Cc1ccc(/C=N/NC(=O)c2cccc(S(=O)(=O)N3CCOCC3)c2)cc1 the results were IMPase Li cell 10%, ALDH1A1 inh 6% and KinaseGlo FLuc 0%.
For S=C(Nc1ccc2c(c1)OCCO2)Nc1ccc2c(c1)OCO2 the results were IMPase Li cell 13%, ALDH1A1 inh 22µM* and KinaseGlo FLuc -3%.
O=S(=O)(Nc1ccc(-c2csc(-c3ccccc3)n2)cc1)c1ccccc1 was read as IMPase Li cell 5%, ALDH1A1 inh 0%, LMNA splice mod inconclusive, KinaseGlo FLuc 0% and HPGD block -27%.
